The whole screen tested about 330,000 compounds, of which about 1,900 (0.58%) were called active. Inconclusive results (about 4%) are left out. These entries were drawn from the full list. Results with a measured potency or affinity are listed apart. A number with no mark means an inactive call. Cut-off read from the data, not from the text of the source: inconclusive = inhibition above about 70% without an active follow-up result; inactive = below that.

This assay in a line: M. tuberculosis growth inhibition, HTS (AID 449762).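 Note: bacterial growth assessed after seven days of incubation.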 Particulars: M. tuberculosis H37Rv growth inhibition, 7H9 media; at 25 µM; active compounds read high.
What is called inhibition is the drop in the measured response relative to a control, in per cent. For the molecule `Cc1cc(C)c(NC(=O)CN(C)CC(=O)Nc2cccc(S(=O)(=O)N(C)c3ccccc3)c2)c(C)c1`, the inhibition is 1.14%.
As to `CN(CC(=O)Nc1ccccc1Cl)C(=O)CSc1ncc(C(F)(F)F)cc1Cl`, the inhibition is 3.84%.
Next, `Cc1cc(Cl)ccc1NC(=O)COC(=O)c1cc([N+](=O)[O-])ccc1N1CCOCC1`: -0.98%; `N#CCCn1cc(C(=O)NCc2ccccc2)c(-c2ccc3c(c2)OCCO3)n1`: -3.92%; `CN(C)S(=O)(=O)c1ccc(C(=O)Nc2nnc(-c3ccco3)o2)cc1`: 70.1%.
In the case of `CCN(c1ccccc1)S(=O)(=O)c1ccc(C(=O)Nc2nnc(-c3ccco3)o2)cc1`, the inhibition is 12.1%.
Under `O=C(NCCNC(=O)c1ccc(Cl)cc1Cl)c1ccco1` stands 2.57%; under `O=C(O)c1cnn2cc(-c3[nH]ncc3[N+](=O)[O-])cnc12`, 0.22%; under `Cc1cccc(N2CC(C(=O)Nc3nccs3)CC2=O)c1C` (stereo unspecified), 4.15%.
For `CCOC(=O)C1(Cc2ccc(Cl)cc2)CCN(C(=O)c2cnc(C)cn2)CC1`, the inhibition is -0.58%.
`Cn1cc(CNC(=O)C2CCC(=O)N(Cc3cccc(C(F)(F)F)c3)C2)cn1` (stereo unspecified): the inhibition is -6.46%.
On to `CSc1ccc(CNC(=O)C2CCC(=O)N(Cc3cccc(F)c3)C2)cc1` (stereo unspecified), for which the inhibition is -1.72%.
Next, `Cc1ccc2nc(NCc3ccccc3)c(C=O)c(=O)n2c1`: 2.81%; `C[C@H](NC(=O)NCc1ccc(F)cc1)C(=O)O`: -0.83%; `Nc1nc2ccccc2n1C(=O)c1cccs1`: 10.2%.
Take `COc1ccc(C(=O)n2c(N)nc3ccccc32)cc1OC`: the inhibition was 44.1%.
For the molecule `c1cc2c3c(cccc3c1)C(N1CCCCC1)=N2`, the inhibition was -4.9%.
Turning to `c1cc2c3c(cccc3c1)C(N1CCOCC1)=N2`, the inhibition is -3.61%.
Under `Cc1cc(NC(=O)CSc2cn(CCNC(=O)c3ccc(Cl)cc3)c3ccccc23)no1` stands -7.12%.
Next, `O=[N+]([O-])c1ccc(-c2nc(NCC3CCCO3)c3ccccc3n2)cc1` (stereo unspecified): 2.21%.
Take `c1cncc(-c2nc(NCC3CCCO3)c3ccccc3n2)c1` (stereo unspecified): the inhibition was 6.22%.
Turning to `C=CCN1C(=O)C(CC(=O)Nc2ccc(OC)cc2)N(Cc2ccco2)C1=S` (stereo unspecified), the inhibition is -5.03%.
Under `O=C(O)CCNS(=O)(=O)c1ccccc1C(F)(F)F` stands -11.5%; under `c1ccc(NCCCNc2ccccc2)cc1`, 2.48%; under `COc1cc(CNc2ncn[nH]2)cc(Br)c1OC`, -1.3%.
With `Cc1ccc(Cn2ccc(=O)c(OCc3ccccc3)c2C)cc1`, the inhibition is -1.87%.
Next, `Cc1c(OCc2ccccc2)c(=O)ccn1Cc1ccccc1`: 18%.
Take `CC1(CCc2ccccc2)NC(=O)N(CC(=O)N2CC(=O)Nc3ccccc32)C1=O` (stereo unspecified): the inhibition is -6.43%.
Under `Cc1cc(NC(=O)Cn2cnc3sccc3c2=O)no1` stands -4.01%; under `O=C(O)c1ccccc1C(=O)N1N=C(c2ccccc2)CC1c1ccccc1O` (stereo unspecified), 0.11%; under `C=CCSc1nnc(COc2ccc(=O)n(-c3ccccc3)n2)n1CC`, 1.1%.
Turning to `Cc1cc(=O)n2[nH]c(NCc3c(F)cccc3Cl)nc2n1`, the inhibition is 11.1%.
For the molecule `CCC(=O)Nc1nc2nc(C)cc(=O)n2[nH]1`, the inhibition is -0.66%.
Under `Cc1ccc2nc(Nc3ccc(Cl)cc3)c3nncn3c2c1` stands 7.65%; under `COc1ccc(CN2CC[C@H]3C=CC[C@@H](C(=O)NCCc4ccccc4)[C@H]3C2=O)cc1OC`, -2.75%.
As to `O=C(NCCc1ccccc1)[C@@H]1CC=C[C@@H]2CCN(Cc3ccccc3)C(=O)[C@@H]21`, the inhibition is 1.96%.
Next, `CCN(CC)C(=S)SCC(=O)c1ccccc1`: 3.47%; `C=C(Cl)CSC(=S)N(CC)CC`: 14%; `CCOC(=O)C1CCN(C(=O)CCc2nnc3ccc(N4CCC(C)CC4)nn23)CC1`: 1.94%.
Regarding `CCC(C)(C)NC(=O)C(C)OC(=O)c1nsc(Cl)c1Cl` (stereo unspecified), the inhibition was -2.01%.
Under `O=C(N/N=C/c1ccco1)c1cc(-c2ccc3ccccc3c2)n[nH]1` stands 14.2%.
Next, `Cc1ccc(-c2cc(C(=O)N/N=C/c3ccco3)[nH]n2)cc1`: -2.14%; `CN(C)C(CNC(=O)c1coc2ccccc2c1=O)c1ccccc1` (stereo unspecified): 8.82%.
Under `COC(=O)C1=C(c2ccc(OCc3ccccc3)cc2)C[C@@H]2CC[C@H]1N2C(=O)NCCCc1ccccc1` stands -6.15%.
For the molecule `COC(=O)C1=C(c2ccc(OCc3ccccc3)cc2)C[C@@H]2CC[C@H]1N2C(=O)NCc1ccccc1`, the inhibition is -9.3%.
Next, `COc1ccc(CNC(=O)c2ccc(S(=O)(=O)NCc3ccco3)cc2)cc1`: 9.2%; `COc1ccc2cc(Br)ccc2c1CC(=O)N(C)C`: 8.82%; `CCN(CC)C(=O)Cc1c(OC)ccc2cc(Br)ccc12`: -2.55%.
Turning to `O=C(Nc1ccccc1C(F)(F)F)c1ccc2nccnc2c1`, the inhibition is -5.96%.
For the molecule `Brc1ccc(/C=N/Nc2nncc(-c3ccccc3)n2)o1`, the inhibition is -1.56%.
Next, `CC(=O)c1ccc(N2CCN(C(=O)C3CCN(S(=O)(=O)Cc4ccccc4)CC3)CC2)cc1`: -3.28%; `Cc1ccc(C(=O)Nc2cccc(C(F)(F)F)c2)cc1NC(=O)c1[nH]cnc1C(N)=O`: 1.02%; `Cc1ccc(C(=O)Nc2cccc(C(F)(F)F)c2)cc1Nc1cnccn1`: 0.61%.
In the case of `COc1ccc(CN(Cc2ccccn2)S(=O)(=O)c2ccc(-n3cnnn3)c(OC)c2)cc1`, the inhibition is -8.37%.
Next, `NS(=O)(=O)c1cccc(NC(=O)CCS(=O)(=O)c2ccc(Cl)cc2)c1`: -6.68%.
Under `COc1cccc(NC(=S)N2CCN(c3ccc([N+](=O)[O-])cc3)CC2)c1` stands 0.58%; under `O=C(Nc1ccccc1OCc1ccccc1)c1ccccc1Br`, 12.7%; under `COc1cc(C(N)=O)cc(Br)c1OCc1ccccc1`, -3.08%.
In the case of `Cn1c(SCc2cccc(F)c2)nnc1-c1ccncc1`, the inhibition was -10.7%.
Under `NC1=NC(c2ccccc2Cl)n2c(nc3ccccc32)N1` (stereo unspecified) stands -5.58%; under `NC1=NC(c2ccc(Cl)cc2)n2c(nc3ccccc32)N1` (stereo unspecified), -2.59%.

These data come from PubChem BioAssay AID449762 (Southern Research Specialized Biocontainment Screening …, 2010).
